Reference: PubChem BioAssay (NCATS)
Results filed as inconclusive are left out. Active and inactive are the calls of the source. Calls follow the shape of the dose curve; as a rule, active = well fitted cell-killing curve with a large enough effect; inconclusive = small, poorly fitted or top-dose-only effect, or effect the other way; inactive = no such curve, though single readings can be large or run the other way.

Legend:
[1] = Quantitative High-Throughput drug screen in 47 multiple myeloma cell lines against the NCATS MIPE library collection: FR4_PLB cell viability assay (AID 1918924; also: nearly all actives have a fitted effect of over 35% in size)
Outline: (§1)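 Relative luminescence from CellTiter-Glo served as the viability signal, referenced to DMSO-treated (100%) and cell-free medium (0%) controls. Treatment lasted 48 hours at 37C with 500 cells per well.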

[2] = Quantitative High-Throughput drug screen in 47 multiple myeloma cell lines against the NCATS MIPE library collection: EJM_DSMZ cell viability assay (AID 1918926; also: nearly all actives have a fitted effect of over 30% in size)
Outline: (§2)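 Luminescent ATP measurement with CellTiter-Glo gives viability, scaled between DMSO-only wells (100%) and media-only wells (0%). Cells, 500 per well, faced library compounds for 48 hours at 37C.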

[3] = Quantitative High-Throughput drug screen in 47 multiple myeloma cell lines against the NCATS MIPE library collection: ARP1_JJKsccF8 cell viability assay (AID 1918928; also: nearly all actives have a fitted effect of over 40% in size)
Outline: (§3)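 CellTiter-Glo luminescence after 48 h exposure gives viability, scaled between DMSO-only (100%) and media-only (0%) controls. Library compounds are pinned onto 500 myeloma cells per well, incubated at 37C with 5% CO2.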

[4] = Quantitative High-Throughput drug screen in 47 multiple myeloma cell lines against the NCATS MIPE library collection: Karpas620_DSMZ cell viability assay (AID 1918959); also: nearly all actives have a fitted effect of over 30% in size
Outline: as §1

[5] = Quantitative High-Throughput drug screen in 47 multiple myeloma cell lines against the NCATS MIPE library collection: KMM1_JCRB cell viability assay (AID 1918960); also: nearly all actives have a fitted effect of over 30% in size
Outline: as §3

[6] = Quantitative High-Throughput drug screen in 47 multiple myeloma cell lines against the NCATS MIPE library collection: AMO1_DSMZ cell viability assay (AID 1918927; also: nearly all actives have a fitted effect of over 30% in size)
Outline: as §2

[7] = Quantitative High-Throughput drug screen in 47 multiple myeloma cell lines against the NCATS MIPE library collection: ARD_JJKsccE7 cell viability assay (AID 1918929)
Outline: as §2

[8] = Quantitative High-Throughput drug screen in 47 multiple myeloma cell lines against the NCATS MIPE library collection: Karpas417_ECACC cell viability assay (AID 1918961); details: Karpas417 myeloma viability, CellTiter-Glo ATP luminescence, 48 h; viability (% of DMSO): at 45.8 µM (top of the series)
Outline: as §1
Potency is read from the fitted curve at half-maximal effect.

CC(=O)CC(c1ccccc1)c1c(O)c2ccccc2oc1=O (centres undefined)
inactive: Potency [1] | Potency [2] | Potency [3] | Potency [4] | Potency [5]

C[C@@H](NCCCc1cccc(C(F)(F)F)c1)c1cccc2ccccc12
inactive: Potency [1] | Potency [2] | Potency [3] | Potency [5]

O=C(O)c1cn(C2CC2)c2cc(N3CCNCC3)c(F)cc2c1=O
inactive: Potency [1] | Potency [4] | Potency [5]

COc1ccc(-c2ccc3cc(C(=O)O)ccc3c2)cc1C12CC3CC(CC(C3)C1)C2
inactive: Potency [1] | Potency [6] | Potency [3] | Potency [4] | Potency [5]

CC(N)C12CC3CC(CC(C3)C1)C2 (centres undefined)
inactive: Potency [1] | Potency [2] | Potency [7] | Potency [4] | Potency [5]

N[C@@H](Cc1ccc(O)c(O)c1)C(=O)O
inactive: Potency [1] | Potency [2] | Potency [7] | Potency [4] | Potency [5]

O=C(O)c1cc(=O)[nH]c(=O)[nH]1
inactive: Potency [1] | Potency [6] | Potency [7] | Potency [4] | Potency [5] | Potency [8]

CNC1CCCN(c2c(F)cc3c(=O)c(C(=O)O)cn(C4CC4)c3c2OC)C1 (centres undefined)
inactive: Potency [1] | Potency [7]

CC(C)C[C@H](NC(=O)[C@H](CCc1ccccc1)NC(=O)CN1CCOCC1)C(=O)N[C@@H](Cc1ccccc1)C(=O)N[C@@H](CC(C)C)C(=O)[C@@]1(C)CO1
active: Potency [1] 0.0083 µM | Potency [2] 0.0105 µM | Potency [7] 0.001 µM | Potency [4] 0.001 µM | Potency [5] 0.001 µM

Cn1nnc2c(C(N)=O)ncn2c1=O
inactive: Potency [1] | Potency [2] | Potency [3] | Potency [4] | Potency [5]

COc1cc(NS(=O)(=O)c2ccc(N)cc2)nc(OC)n1
inactive: Potency [1] | Potency [6] | Potency [4] | Potency [5]

COc1cnc(NS(=O)(=O)c2ccc(N)cc2)nc1
inactive: Potency [1] | Potency [2] | Potency [3]
active: Potency [8] 11.8 µM

S=P(N1CC1)(N1CC1)N1CC1
inactive: Potency [1] | Potency [2] | Potency [3] | Potency [4]

CC(=O)[C@H]1CC[C@H]2[C@@H]3CC=C4C[C@@H](O)CC[C@]4(C)[C@H]3CC[C@]12C
inactive: Potency [1] | Potency [6] | Potency [7] | Potency [4] | Potency [5]

CC(C)Cn1cnc2c(N)nc3ccccc3c21
inactive: Potency [1] | Potency [4]
active: Potency [2] 5.26 µM | Potency [7] 5.9 µM

COC(=O)Nc1nc2ccc(S(=O)c3ccccc3)cc2[nH]1 (centres undefined)
inactive: Potency [4] | Potency [5]
active: Potency [1] 7.43 µM | Potency [3] 16.6 µM

CN(Cc1cc(Br)cc(Br)c1N)C1CCCCC1
inactive: Potency [1] | Potency [3] | Potency [7] | Potency [4]

COc1cc(NCc2ccc3nc(N)nc(N)c3c2C)cc(OC)c1OC
active: Potency [1] 16.6 µM | Potency [3] 2.96 µM | Potency [7] 1.05 µM | Potency [4] 6.62 µM | Potency [5] 1.18 µM | Potency [8] 4.18 µM

CN1CCN(c2c(F)cc3c(=O)c(C(=O)O)cn4c3c2OCN4C)CC1
inactive: Potency [1] | Potency [6] | Potency [4] | Potency [5]

CCC(=O)O[C@]1(C(=O)SCF)[C@H](C)C[C@H]2[C@@H]3C[C@H](F)C4=CC(=O)C=C[C@]4(C)[C@@]3(F)[C@@H](O)C[C@@]21C
inactive: Potency [1] | Potency [6] | Potency [3] | Potency [7] | Potency [4] | Potency [5] | Potency [8]

CC1=C(C(=O)O)N2C(=O)[C@@H](NC(=O)C(N)c3ccccc3)[C@H]2SC1 (some centres undefined)
inactive: Potency [1] | Potency [3] | Potency [7] | Potency [4] | Potency [5]

COc1ccc2c(c1)c(CC(=O)OCC(=O)O)c(C)n2C(=O)c1ccc(Cl)cc1
inactive: Potency [1] | Potency [6] | Potency [3] | Potency [4] | Potency [5]

CC[C@H](NC(C)C)[C@H](O)c1ccc(O)c2[nH]c(=O)ccc12
inactive: Potency [1] | Potency [2] | Potency [4]

CNS(=O)(=O)Cc1ccc2[nH]cc(CCN(C)C)c2c1
inactive: Potency [1] | Potency [6] | Potency [5]
active: viability (% of DMSO) [8] 103%

OC(Cn1cncn1)(Cn1cncn1)c1ccc(F)cc1F
active: Potency [6] 0.0418 µM
inactive: Potency [1] | Potency [7] | Potency [4] | Potency [5]

CN1CCCC(n2nc(Cc3ccc(Cl)cc3)c3ccccc3c2=O)CC1 (centres undefined)
active: Potency [1] 23.5 µM | Potency [3] 6.62 µM

CC(C)(Sc1cc(C(C)(C)C)c(O)c(C(C)(C)C)c1)Sc1cc(C(C)(C)C)c(O)c(C(C)(C)C)c1
inactive: Potency [1] | Potency [6] | Potency [4] | Potency [8]

NC(=O)c1ccc2[nH]ccc2c1
inactive: Potency [3] | Potency [4] | Potency [8]

O=c1cc(O)c(Cl)c[nH]1
inactive: Potency [1]
active: Potency [8] 1.18 µM

CCc1cc(C(N)=S)ccn1
inactive: Potency [2] | Potency [6] | Potency [7] | Potency [4] | Potency [5] | Potency [8]

COc1ccc2cc3[n+](cc2c1OC)CCc1cc2c(cc1-3)OCO2
active: Potency [1] 14.8 µM | Potency [4] 14.8 µM | Potency [5] 10.5 µM | Potency [8] 9.35 µM
